RORg inh – inhibitors of mouse ROR gamma transcriptional activity; P51450; Drosophila S2 Gal4-RORgamma UAS-luciferase reporter, 20 h; Potency, µM (doses to about 53.6 µM), most hits filed as inhibitors; hit rate 5.4% among 310,000; AID 2551; note: nearly all actives have a fitted effect of over 60% in size
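Luciferase reporter read in Schneider cells carrying Gal4-RORγ (mouse) and UAS-Photinus luciferase; cells given compound 1 h before 700 uM copper sulfate induction, then incubated 20 h at ambient temperature.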
rTrxR1 inhibitor – blocks rat thioredoxin reductase 1 | Potency, µM (highest dose often 114 µM), actives largely listed as inhibitors | O89049 | recombinant rTrxR1, NADPH fluorescence consumption, selenite substrate | hit rate 1% among 390,000; note: nearly all actives have a fitted effect of over 65% in size
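Rat TrxR1 (90 nM in the dispensed reagent) was pre-reduced with 400 uM NADPH for 5 min at room temperature, then incubated with compound for 15 min. After 400 uM selenite was added, NADPH fluorescence (Ex 340/Em 450 nm) was followed for 8 min.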
TrxR1 substrate – is turned over as a substrate by rat TrxR1. hit rate 0.01% among 390,000. Potency, µM (series often up to 114 µM). O89049. purified TrxR1 substrate turnover, NADPH consumption readout. AID 588456; note: nearly all actives have a fitted effect of over 50% in size
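Rat TrxR1, dispensed at 90 nM, was prereduced with 400 uM NADPH (final) for 5 min at ~22 deg C, then incubated with compound 15 min before 400 uM selenite. A first-read NADPH fluorescence drop versus no-compound background flagged substrates.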
GALK inhibitor – galactokinase (human) inhibition; Potency, µM (series often up to 57.5 µM), usual class: inhibitors; AID 1868; hit rate 0.007% among 270,000; Purified GALK, Kinase-Glo residual ATP luminescence; P51570
Target sequence (P51570 whole entry, looked up): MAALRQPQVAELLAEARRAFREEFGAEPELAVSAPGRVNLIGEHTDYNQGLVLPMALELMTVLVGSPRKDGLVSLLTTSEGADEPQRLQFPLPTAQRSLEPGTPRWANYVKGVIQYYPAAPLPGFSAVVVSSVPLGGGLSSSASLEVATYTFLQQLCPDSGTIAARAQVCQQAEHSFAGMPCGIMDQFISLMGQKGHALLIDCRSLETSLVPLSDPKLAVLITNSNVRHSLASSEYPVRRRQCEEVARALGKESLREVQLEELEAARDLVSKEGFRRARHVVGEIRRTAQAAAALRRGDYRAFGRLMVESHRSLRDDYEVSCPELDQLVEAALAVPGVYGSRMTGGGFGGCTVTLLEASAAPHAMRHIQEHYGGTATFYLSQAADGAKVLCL
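Compounds were pin-transferred into ATP buffer (35 uM final), then GALK plus galactose (5 nM, 100 uM final) was added. After 1 h at room temperature, Kinase-Glo Plus was added and luminescence read after 10 min.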
VP16 counter – counter-screen for ROR gamma inhibitors: Gal4-VP16 reporter | Drosophila S2 Gal4-VP16 UAS-luciferase, luminescence, 20 h | Potency, µM (highest dose often 53.6 µM), usual class: inhibitors | hit rate 3.5% among 310,000 | AID 2546;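 note: Gal4-VP16 expression switched on by copper sulfate through the metallothionein promoter; nearly all actives have a fitted effect of over 50% in size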
FBPA coupling cs – coupling enzyme interference in Giardia aldolase counter-screen; coupling enzyme system counterscreen, AmpLite Red fluorescence; activity change, negative = inhibition, % at 58.2 µM, hits read low; hit rate 0.67% among 290,000; in the data active = activity change below about -30%
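Counterscreen of the coupled detection system alone, without aldolase: glyceraldehyde-3-phosphate coupling enzymes plus AmpLite Red readout. Compounds at 57.5 uM final, 10 min RT preincubation, 20 min RT reaction, fluorescence 525/598 nm.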
Hits are given with their value; i = inactive; ? = inconclusive; nt = no result given; [ ] = dose if it differs, or a comment. An excerpt weighted towards active compounds, which were near 5.9% of everything screened. Unless noted, calls come from the whole dose curve; as a rule, active = well fitted curve in the direction sought with a large enough effect; inconclusive = small, poorly fitted or top-dose-only effect, or another doubt; inactive = no such curve, though single readings can be large; an effect the other way counts as inactive or inconclusive.

SMILES | RORg inh | rTrxR1 inhibitor | TrxR1 substrate | GALK inhibitor | VP16 counter | FBPA coupling cs
Cc1nn(C)c(C(=O)N/N=C/c2ccc(-c3ccccc3)cc2)c1Cl | 8.91µM | i | i | i | 11.2µM | nt
Cc1cc(=O)oc2c(C(=O)/C=C/c3ccccc3)c(O)ccc12 | i | i | i | i | i | i
COc1cc(OC)cc(C(=O)NC(C)CCc2ccccc2)c1 (stereo unspecified) | i | i | i | i | i | i
COC(=O)c1cc(=O)c(O)c2c(O)c(O)ccc2c1 | i | nt | nt | nt | i | -31
Cc1ccc(NC(=S)NCCc2ccccc2)c(C)c1 | 2µM | i | i | i | 3.5µM | i
S=C(NCc1ccco1)Nc1ccccc1 | 8.91µM | i | i | i | ? | i
COc1ccc(C2=NO[C@@H]3C(=O)N(c4ccc(C)cc4C)C(=O)[C@H]23)cc1OC | i | 22.4µM | i | i | i | i
O=c1c2c(nc3c(-c4cccc5ccccc45)c[nH]n13)CCC2 | i | i | i | i | i | i
Cn1c(=O)n(Cc2ccccc2)c(=O)c2c1nc1n2CCCN1Cc1ccccc1 | i | i | i | i | i | i
Cc1ccc(S(=O)(=O)N2CCN(c3ccnc4cc(Cl)ccc34)CC2)cc1C | i | i | i | i | ? | i
CCOC(=O)c1cc(C(=O)NNC(=O)c2cccc([N+](=O)[O-])c2)c(C)nc1C | nt | i | i | nt | nt | nt
Cc1ccc(-c2nc3ccccc3n2C)o1 | 11µM | 22µM | i | i | ? | i
Oc1cc2c(cc1O)[C@H]1c3ccc(O)c(O)c3OC[C@@]1(O)C2 | ? | 10µM | i | nt | i | i
CCOc1ccc(NC(=O)c2cnn3c2NC(C)=C(C(=O)Nc2ccc(Cl)cc2)C3c2ccc(OC)c(OC)c2)cc1 (stereo unspecified) | nt | i | i | nt | nt | nt
Cc1ccccc1-c1ccc2ncnc(N(C)C)c2c1 | ? | nt | nt | nt | i | i
Cc1cccc(C)c1NC1=NC(=S)N(c2ccccc2)C12CCOC(C)(C)C2 (stereo unspecified) | 4µM | i | i | i | ? | i
CCc1nnc(NC(=O)CSc2nnc(CNC(=O)c3ccc(OC)c(OC)c3)o2)s1 | i | i | i | i | i | i
O=C1CCCN1CCC1CCN(C2CC(=O)N(c3ccc(Cl)cc3)C2=O)CC1 (stereo unspecified) | ? | 40µM | i | i | i | i
COc1cc(C)c(CNc2ccc(OC)c(OC)c2)cc1C | i | nt | nt | i | i | -31
CN(C)C(=S)NC(=O)c1cccc(Cl)c1 | 0.56µM | i | i | i | 2µM | i
NC(=S)c1cnn2c(-c3cccc(C(F)(F)F)c3)ccnc12 | 4µM | i | i | i | 10µM | i
Cc1cccc(OCC(=O)Nc2ccncc2)c1 | nt | i | i | nt | nt | nt
N#CC1C(=O)NC(c2ccccc2)=CC1c1ccccc1 (stereo unspecified) | nt | i[2.29 µM] | i | nt | nt | nt
Cc1cc(C(=O)NN=Cc2c(C)[nH]c3ccccc23)c(C)o1 | nt | i | i | nt | nt | nt
C=CCc1c(C)nc(C)nc1N/N=C/c1ccccc1 | 10µM | i | i | i | 1.6µM | i
SMILES | RORg inh | rTrxR1 inhibitor | TrxR1 substrate | GALK inhibitor | VP16 counter | FBPA coupling cs
CCC(=O)N(C)/C=C1\Sc2ccccc2C1=O | i | i | i | i | i | nt
Nc1ccc(Cc2nc3c(ccc4ccccc43)[nH]2)cc1 | ? | i | i | i | i | i
CCOC(=O)c1ccc(N2C(=O)CC(Sc3ncccn3)C2=O)cc1 (stereo unspecified) | ? | i | i | i | ? | i
Cc1cc(=O)oc2cc(OCC(=O)NCC3CCCO3)ccc12 (stereo unspecified) | i | i | i | i | i | i
CC(C)NC(=O)c1ccccc1NC(=O)c1ccccc1N(C)S(C)(=O)=O | i | i | i | i | i | i
Cc1ccc2nc3cc([N+](=O)[O-])cc([N+](=O)[O-])c3cc2c1 | ? | 50µM | i | i | 2.2µM | i
Cc1ccc(N2NC(=O)/C(=C\c3cc4c(cc3[N+](=O)[O-])OCO4)C2=O)cc1C | i | 17.8µM | i | nt | ? | i
N#Cc1c(N)n(CCc2ccc(F)cc2)c2nc3ccccc3nc12 | i | i | i | i | i | i
O=C(Nc1nnc(-c2ccccc2Cl)o1)c1ccco1 | 2.8µM | i | i | i | 5µM | i
O=C(O)c1c2c(nc3ccccc13)/C(=C/c1ccc(OC(F)F)cc1)CCC2 | i | i | i | i | i | i
O=c1c(Br)c(N2CCCC2)cnn1-c1ccccc1 | i | i | i | i | i | i
CC(=O)Nc1ccc(S(=O)(=O)NNC(=S)NCc2ccco2)cc1 | 11.2µM | i | i | i | i | nt
Cc1ccc(CN2CCN(Cc3cccc4c3OCO4)CC2CCO)cc1 (stereo unspecified) | i | i | i | i | i | i
COc1cc(OC)cc(-c2nnc(NC(=O)c3ccc4c(c3)OCCO4)o2)c1 | 0.316µM | i | i | i | 0.631µM | i
Cc1ccc(-n2c(Cc3ccccc3)n[nH]c2=S)c(C)c1 | 1.6µM | i | i | i | ? | i
C/C(=N\NC(=O)c1c(Cl)c(C)nn1C)c1cccc(NC(=O)C2CCCC2)c1 | i | i | i | i | i | i
Cc1cccc(NC(=S)N2CCCCCC2)c1 | ? | i | i | i | ? | i
Cc1c(-c2ccccc2)[n+](=O)c(-c2ccc(Br)cc2)c(C)n1[O-] | i | i | i | i | i | i
O=C1CCCc2c1sc1nc3n(c(=O)c21)CCCCC3 | ? | i | i | i | i | i
Cc1ccc(Sc2c(C)nn(C(=O)COc3ccccc3Br)c2C)cc1 | nt | i | i | nt | nt | nt
NC(=O)c1c(/N=C/c2cccs2)sc2c1CCCC2 | i | 40µM | i | i | i | i
O=C(NCCc1ccccc1)C(=O)NCC1CCCN1S(=O)(=O)c1ccccc1 (stereo unspecified) | nt | i | i | nt | nt | nt
CCOc1cc(/C=N/NC(=O)c2ccncc2)ccc1OC(=O)c1ccccc1 | i | i | i | i | i | i
CCC(=NCc1ccco1)c1c(C(F)(F)F)[nH]n(-c2nc3ccccc3s2)c1=O | ? | i | i | i | i | i
COc1cc(C(=O)NC(=S)Nc2ccc(N3CCCC3)cc2)cc(OC)c1OC | 7.9µM | ? | i | i | 4.5µM | i
SMILES | RORg inh | rTrxR1 inhibitor | TrxR1 substrate | GALK inhibitor | VP16 counter | FBPA coupling cs
COc1ccc(/C=N/NC(=O)c2c([N+](=O)[O-])c(C)nn2C)cc1 | i | i | i | i | i | i
O=C(CC(Sc1ccc(Br)cc1)C(=O)O)c1ccc(Br)cc1 (stereo unspecified) | 14µM | nt | nt | i | ? | i
N#Cc1nc(-c2ccc(Cl)cc2)oc1N1CCCCC1 | i | i | i | i | i | i
CC(C)(C)OC(=O)[C@H](Cc1ccccc1)NC(=O)c1[nH]cnc1C(=O)N[C@@H](Cc1ccccc1)C(=O)OCc1ccccc1 | 7.1µM | i | i | nt | ? | i
CCOc1ccc(/C=C/C(=O)Nc2ccc3[nH]c(=O)[nH]c3c2)cc1 | i | i | i | i | i | i
CCc1cccc(CC)c1NC(=O)c1ccc2c(c1)CCN2S(=O)(=O)c1ccccc1 | nt | i | i | nt | nt | nt
O=C(N/N=C/c1ccc[nH]1)c1cccc(Br)c1 | 2.8µM | i | i | i | 5.6µM | i
COc1ccccc1N1C(=S)N=C(Nc2c(C)cccc2C)C12CCCC2 | 7.9µM | i | i | i | ? | i
O=c1[nH]c(-c2ccccc2O)nc2ccccc12 | i | nt | nt | nt | i | i

Screening results as filed in PubChem.
